The text below walks through data of PubChem BioAssay (Tox21).

A number with no mark means an inactive call. Where a call stands in place of a potency, no number is given. Activity calls are given as the source filed them. Calls come from the whole dose curve; as a rule, active = well fitted curve in the direction sought with a large enough effect in the repeat runs; inconclusive = weak or mixed curves; inactive = flat fitted curve, though single readings scatter.

A short description of this assay: qHTS assay to test for compound auto fluorescence at 535 nm (green) in HepG2 cells (AID 720675). To be noted: green autofluorescence 485/535 nm, 1 h; series mostly up to 91.3 µM; fluorescence, % of fluorescein control: at the top concentration. The source says:
National Center for Advancing Translational Sciences [NCATS]
NIH Chemical Genomics Center [NCGC]
U.S. Environmental Protection Agency [EPA]
National Institutes of Environmental Health Sciences [NIEHS]
National Toxicology Program [NTP]
U.S. Food and Drug Administration [FDA]
Compound auto fluorescence often interferes with screening of the compound library against various biological targets and signaling pathways. Some of these compounds may have fluorophoric properties. Such properties may interfere with the assay outputs resulting in false positives and/or negatives. To decrease such complications and ensure the compound activities are relevant in terms of biological response, the Tox21 10K compound library was screened for auto fluorescence.
From the fluorophores used as reporter signals in our screening assays, the auto fluorescence equivalencies of compounds against three fluorophores have been evaluated: Triamterene, Fluorescein and Rose Bengal sodium for blue, green and red fluorescence, respectively. The fluorescence intensities were measured using Excitation/Emission wavelengths at 405/460nm, 485/535nm and 540/590nm for blue, green and red labels, respectively. This assay includes the green fluorescence data.
Tox21 Assay Protocol Summary:
2,000 HepG2 cells in 5 uL of culture medium (MEM containing 10% FBS) per well were dispensed into black wall/clear bottom 1536-well plates using a Multidrop Combi Dispenser (ThermoFisher Scientific, Waltham, MA). The assay plates were incubated overnight at 37 C to allow cell attachment to the well bottom, followed by the transfer of 23 nL compound or DMSO vehicle by a pintool work station (Kalypsys , San Diego, CA). After the assay plates were incubated for 1 hr at 37 C and 5% CO2, fluorescence intensities in the assay plates were measured by an Envision (PerkinElmer, Shelton, CT) plate reader using three labels for measuring blue, green and red fluorescence at […] 460, 535 and 590 nm respectively.
As to `C=C1CC[C@H](O)C/C1=C\C=C1/CCC[C@]2(C)[C@@H]([C@H](C)CCCC(C)C)CC[C@@H]12`, the Potency result was “inactive”.
Same read-out and setting: the entry for `O=C1NS(=O)(=O)c2ccccc21` is “inactive”; for `NC(CO)(CO)CO` it is “inactive”.
Still for that read-out and setting: to `CCOC(N)=O` belongs “inactive”.
Still for that read-out and setting: to `CC(O)(P(=O)(O)O)P(=O)(O)O` belongs “inactive”.
With `COc1ccc2cc(S(=O)(=O)N[C@H](CC(=O)N[C@H](Cc3ccc(CN4[C@H](C)CCC[C@@H]4C)cc3)C(=O)N(C)C(C)C)c3ccc4c(c3)OCO4)ccc2c1`, the “fluorescence, % of fluorescein control” value was 0.0052%.
Consider `O=C1c2c(O)cccc2Cc2cccc(O)c21`, for which the Potency result is “inactive”.
Same read-out and setting: to `C[C@](N)(Cc1ccc(O)c(O)c1)C(=O)O` belongs “inactive”.
Turning to `C1CCC(C(CC2CCCCN2)C2CCCCC2)CC1` (stereo not given), the “fluorescence, % of fluorescein control” value was 0.246% [at 46 µM].
As for `CCCCCCCC(=O)OCC(COC(=O)CCCCCCC)OC(=O)CCCCCCC`, the Potency result is “inactive”.
Same read-out and setting: the entry for `CCCCCCCCCCCC[N+](C)(C)Cc1ccccc1` is “inactive”; for `C=C(C)C(=O)OCC(C)O` (stereo not given) it is “inactive”.
Take `Nc1ccc([N+](=O)[O-])cc1O`: the “fluorescence, % of fluorescein control” value is -0.378%.
Take `CC(=O)C(=O)O`: the Potency entry was “inactive”.
`NC(=O)n1c(O)c(C(=O)c2cccs2)c2cc(Cl)ccc21`: the “fluorescence, % of fluorescein control” value is -0.0025% [at 46 µM].
In the case of `COc1ccc(CN(CCN(C)C)c2ccccn2)cc1`, the Potency entry is “inactive”.
For the compound `COc1ccc(OC(F)(F)F)cc1CN[C@H]1CCCN[C@H]1c1ccccc1`, the “fluorescence, % of fluorescein control” value is -0.0595%.
Take `Nc1ccc(S(N)(=O)=O)cc1`: the Potency entry was “inactive”.
The same measure, in the same setting: to `CC1(C)S[C@@H]2[C@H](NC(=O)[C@H](N)c3ccccc3)C(=O)N2[C@H]1C(=O)O` belongs “inactive”; to `Cc1ncc([N+](=O)[O-])n1C`, “inactive”; to `CN1CCC[C@H]1c1cccnc1`, “inactive”.
`COc1cccc(O)c1O`: the “fluorescence, % of fluorescein control” value is -0.0249% [at 95.7 µM].
As for `C1=CC2C3C=CC(C3)C2C1` (stereo not given), the “fluorescence, % of fluorescein control” value was -0.133%.
As for `O=c1[nH]cnc2c1ncn2[C@H]1CC[C@@H](CO)O1`, the Potency entry was “inactive”.
For `O=C1O[C@H]([C@@H](O)CO)C(O)=C1O`, the Potency result was “inactive”.
Same read-out and setting: to `CC(C)NCC(O)c1ccc(O)c(O)c1` (stereo not given) belongs “inactive”; to `CC1(C)O[C@@H]2C[C@H]3[C@@H]4CCC5=CC(=O)C=C[C@]5(C)[C@@]4(F)[C@@H](O)C[C@]3(C)[C@]2(C(=O)CO)O1`, “inactive”.
Same read-out and setting: to `CC(=O)CCC(=O)O` belongs “inactive”.
In the case of `O=C1NC(=O)C(c2ccccc2)(c2ccccc2)N1`, the Potency entry was “inactive”.
In the case of `CCCCCCCCCCCCCCCC[N+](C)(C)Cc1ccccc1`, the Potency entry was “inactive”.
On the same count and under the same terms, to `CC(=O)Nc1c(I)c(NC(C)=O)c(I)c(C(=O)O)c1I` belongs “inactive”; to `CC/C(=C(\c1ccccc1)c1ccc(OCCN(C)C)cc1)c1ccccc1`, “inactive”.
Consider `COc1ccc(C(Cl)=C(c2ccc(OC)cc2)c2ccc(OC)cc2)cc1`, for which the Potency result was “inactive”.
As to `Nc1ccc(O)c([N+](=O)[O-])c1`, the “fluorescence, % of fluorescein control” value was -0.296%.
Consider `CN(N=O)C(=O)N[C@@H]1[C@@H](O)[C@H](O)[C@@H](CO)O[C@@H]1O`, for which the Potency result is “inactive”.
The same measure, in the same setting: to `Oc1ccccc1` belongs “inactive”.
Take `CCCCCCc1ccc(O)cc1O`: the Potency entry was “inactive”.
On the same count and under the same terms, to `CCN(CC)C(=O)c1cccc(C)c1` belongs “inactive”; to `CC(=O)CC(c1ccccc1)c1c(O)c2ccccc2oc1=O` (stereo not given), “inactive”.
`Cc1cc(C)nc(NS(=O)(=O)c2ccc(N)cc2)n1`: the Potency result is “inactive”.
